Reference: PubChem BioAssay
A number with no mark means an inactive call. No rule for the calls is given here.

Target: Pantothenate synthetase (Mycobacterium tuberculosis (strain ATCC 25618 / H37Rv)) (UniProt P9WIL5)
Test: Recombinant Mtb pantothenate synthetase (PanC) inhibitors, coupled enzyme, confirmatory (AID 375);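 also: 0% = full reaction with vehicle and 100% = no enzyme background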
Conditions: coupled enzyme assay; at 10 µM, active compounds read high

Chain of Pantothenate synthetase (Mycobacterium tuberculosis (strain ATCC 25618 / H37Rv)) (P9WIL5 whole entry, looked up): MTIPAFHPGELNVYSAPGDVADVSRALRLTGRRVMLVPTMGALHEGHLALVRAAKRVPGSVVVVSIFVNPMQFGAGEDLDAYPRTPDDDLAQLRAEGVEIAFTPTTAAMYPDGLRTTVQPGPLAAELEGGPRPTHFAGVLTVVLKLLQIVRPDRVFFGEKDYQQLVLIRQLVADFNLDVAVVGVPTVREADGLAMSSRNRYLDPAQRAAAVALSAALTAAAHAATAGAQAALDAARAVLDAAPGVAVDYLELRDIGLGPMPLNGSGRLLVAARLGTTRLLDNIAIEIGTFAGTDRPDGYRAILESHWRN

| Compound | inhibition |
| --- | --- |
| O=C1NCC(COCc2ccccc2)O1 (stereo not drawn) | 3% |
| CCOC(=O)c1ccccc1NC1CC(=O)N(c2ccccc2C)C1=O (stereo not drawn) | 0% |
| CC(NC(=O)C1CC1)C(c1cccs1)N1CCN(c2ccccc2)CC1 (stereo not drawn) | 0% |
| CCc1cc(=O)oc2cc(OC(C)=O)cc(OC(C)=O)c12 | 0% |
| CC1=C(C(=O)N2CCCCC2)C(c2cccs2)C2=C(CCCC2=O)N1 (stereo not drawn) | 0% |
| CN(C)C(CN1C(=O)C2CC=CCC2C1=O)c1cn(C)c2ccccc12 (stereo not drawn) | 0% |
| c1ccc2oc(SCc3cn4ccccc4n3)nc2c1 | 0% |
| CCC(C)(C(=O)NC1CCCCC1)N(CC1CCCO1)C(=O)c1ccccn1 (stereo not drawn) | 0% |
| O=C(NCCN1CCOCC1)C1CCC(=O)N1Cc1ccccc1Cl (stereo not drawn) | 0% |
| CCC(CC)C(=O)Nc1cccc(C(=O)NCc2ccco2)c1 | 6% |
| CC(C)Cn1cc(C(=O)NCC2CCCO2)c2c3ccccc3n(C)c2c1=O (stereo not drawn) | 4% |
| CC1CCN(C(=O)Cn2c(=O)oc3ccccc32)CC1 | 0% |
| CCOC(=O)CCC(=O)Nc1ccc(S(=O)(=O)N2CCCC2)cc1 | 0% |
| Cn1c(=O)c(=O)n(C)c2cc(S(=O)(=O)N3CCN(c4cccc(C(F)(F)F)c4)CC3)ccc21 | 9% |
| O=c1c(CN2CCN(Cc3ccccc3)CC2)coc2ccc(Cl)cc12 | 0% |
| COc1ccccc1OCc1nc2ccccc2[nH]1 | 0% |
| CC(C(=O)N1CCc2ccccc21)N1CCc2ccccc2C1 (stereo not drawn) | 3% |
| COc1ncnc2c1N=C1CC(C)(C)CC(N)=C1S2 | 0% |
| COc1ccccc1N1CCN(C(=O)C2CCN(S(=O)(=O)c3ccc(F)cc3)CC2)CC1 | 0% |
| CC1(C)Cc2c(sc3ncnc(N)c23)CO1 | 14% |
| C=C(Cl)COC(=O)[C@H]1C2C=CC(C2)C1C(=O)O (stereo partly drawn) | 2% |
| Cc1cc(Nc2ccccc2)n(-c2ccccc2)n1 | 3% |
| Cc1cc(C)c2c(=O)n(CC(=O)NCCCN3CCN(c4ccccc4F)CC3)sc2n1 | 0% |
| COc1ccccc1NC1=C(C)C(=O)CC1 | 0% |

| Compound | inhibition |
| --- | --- |
| Cc1ccc(S(=O)(=O)CC(=O)N2CCCCCC2)cc1 | 0% |
| Cn1cnc(S(=O)(=O)NCc2cccs2)c1 | 0% |
| Cn1c(=O)c2c(nc(SCC(=O)NCc3ccc4c(c3)OCO4)n2Cc2ccccc2)n(C)c1=O | 0% |
| CCOC(=O)CC(=O)c1cc(OC)c(OC)c(OC)c1 | 0% |
| CC1(C)CC(CCNC(=O)c2ccco2)CC(C)(C)N1 | 0% |
| CCCc1cc(C(=O)Nc2sc(C)c(C)c2C(=O)OCC)no1 | 3% |
| CN(C)c1nc(N)nc(CSc2nnnn2-c2cccc3ccccc23)n1 | 0% |
| CCOc1ccc(-c2cn(S(=O)(=O)c3cccc4nsnc34)nc2N)cc1 | 0% |
| Cc1cc(NC(=O)CSc2ccc3nnc(-c4cccc(F)c4)n3n2)no1 | 0% |
| Nc1nc(CN2CCOCC2)cs1 | 1% |
| Cn1c(Cc2csc(N)n2)nnc1SCC(=O)NC1CCCCC1 | 4% |
| CCn1c(SCC(=O)Nc2ccc(C(=O)OC)cc2)nnc1-c1cccs1 | 3% |
| O=C(Cn1ccc2ccccc2c1=O)NCCC(=O)N1CCN(C2CCCCC2)CC1 | 5% |
| CCOC(=O)N1CCN(C(=O)Nc2ccc3oc(C)nc3c2)CC1 | 7% |
| CC(=O)OCC(=O)[C@H]1CC[C@H]2[C@@H]3CC=C4C[C@@H](O)CC[C@]4(C)[C@H]3CC[C@]12C | 1% |
| Cc1ccc(C)c(N2CCN(CCCNC(=O)Cn3cc4c(n3)CCC(C)C4)CC2)c1 (stereo not drawn) | 8% |
| CS(=O)(=O)Nc1ccc(C(=O)NCc2ccc3c(c2)OCO3)cc1 | 4% |
| CN(C)c1ccc(C=NCC2(O)CCOC(C)(C)C2)cc1 (stereo not drawn) | 3% |
| O=C(Nc1ccccn1)N1CCOCC1 | 4% |
| Cc1cccc(NC(=O)CS(=O)(=O)c2cn(C)c3ccccc23)c1 | 0% |
| CC1(C)CC(=O)CC(C)(C)N1OC(=O)c1ccccn1 | 0% |
| Cc1cccc(NC(=O)CC(C)(C)C)c1 | 0% |
| Cc1cc(O)c(NC(=O)c2ccc(Br)o2)cc1C | 11% |
| COC(=O)c1ccc(CSc2nc3ccccc3c(=O)n2Cc2ccco2)o1 | 6% |
